Shown are actives, neighbours in structure and some others; about 1.8% of the full set was active somewhere.
AT treatment: candidate therapy for ataxia-telangiectasia; AID 485349; Potency, µM (titrated, usually from 57.5 µM), inactives show top-dose activation, hits mostly activators; F2112 A-T fibroblasts, KAP-1 phosphorylation AlphaLISA; neocarzinostatin DNA damage 30 min before lysis; 320,000 compounds, 0.19% hits; further: potency means the concentration at half of the fitted maximal effect; % of control where 0% means no effect; nearly all actives have a fitted effect of over 45% in size
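hTERT-immortalized A-T patient fibroblasts (F2112), 500 cells/well in OPTI-MEM, 1% FBS, got compounds for 60 min, then NCS for 30 min at 37C. Lysates were then assayed for phospho-KAP-1 by AlphaLISA (anti-pKAP1 donor, anti-KAP1 acceptor beads), 6 hr at 25C.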
12-LOX inh: inhibitors of human 12S-lipoxygenase ALOX12. Potency, µM (highest dose often 108 µM), for the others: at the top dose activity change, negative = inhibition, actives largely listed as inhibitors. purified 12hLO, xylenol orange hydroperoxide absorbance. 580,000 compounds, 1.1% hits. P18054. AID 1671190; further: potency means the concentration at half of the fitted maximal effect; on the % scale 0 is the no-effect control and ±100 the full control effect
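Purified human 12hLO (150 nM final) in 25 mM Hepes, 0.01% Triton X-100, pH 7.0 was preincubated 15 min at room temperature with compound. Then 40 uM arachidonic acid was added, 30 min. Hydroperoxide was read by Fe-XO absorbance ratio 573/405 nm.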
KCNH2 3.1 inh: inhibitors of human KCNH2 3.1 potassium channel isoform | U2OS KCNH2 3.1, thallium flux FluxOr; stronger effect = lower value | activity change, % (tested at about 1.8 µM) | 340,000 compounds, 0.95% hits | AID 720553;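 active means maximum activity change below -70%; inconclusive means maximum activity change from -70% to -50%; inactive means maximum activity change above -50%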;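 further: thallium influx rate constant from kinetic fluorescence after stimulation buffer; on the % scale 0 is the no-effect control and ±100 the full control effect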
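Virally transduced U2OS (3.1 isoform, 4 h infection in dark at RT) → overnight 37 C → FluxOr + Red40 in HBSS/HEPES, 45 min → stimulation buffer, 2 min kinetic read → rate constant vs DMSO controls.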
hERG WT inh: KCNH2 (human, wildtype) channel inhibition; Q12809; U2OS, BacMam KCNH2, thallium flux FluxOr; stronger effect = lower value; activity change, % at 1.84 µM; 340,000 compounds, 0.37% hits; AID 720551;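 active means maximum activity change below -70%; inconclusive means maximum activity change between -70% and -50%; inactive means maximum activity change above -50%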; further: on the % scale 0 is the no-effect control and ±100 the full control effect
Target sequence (Q12809 whole entry, looked up): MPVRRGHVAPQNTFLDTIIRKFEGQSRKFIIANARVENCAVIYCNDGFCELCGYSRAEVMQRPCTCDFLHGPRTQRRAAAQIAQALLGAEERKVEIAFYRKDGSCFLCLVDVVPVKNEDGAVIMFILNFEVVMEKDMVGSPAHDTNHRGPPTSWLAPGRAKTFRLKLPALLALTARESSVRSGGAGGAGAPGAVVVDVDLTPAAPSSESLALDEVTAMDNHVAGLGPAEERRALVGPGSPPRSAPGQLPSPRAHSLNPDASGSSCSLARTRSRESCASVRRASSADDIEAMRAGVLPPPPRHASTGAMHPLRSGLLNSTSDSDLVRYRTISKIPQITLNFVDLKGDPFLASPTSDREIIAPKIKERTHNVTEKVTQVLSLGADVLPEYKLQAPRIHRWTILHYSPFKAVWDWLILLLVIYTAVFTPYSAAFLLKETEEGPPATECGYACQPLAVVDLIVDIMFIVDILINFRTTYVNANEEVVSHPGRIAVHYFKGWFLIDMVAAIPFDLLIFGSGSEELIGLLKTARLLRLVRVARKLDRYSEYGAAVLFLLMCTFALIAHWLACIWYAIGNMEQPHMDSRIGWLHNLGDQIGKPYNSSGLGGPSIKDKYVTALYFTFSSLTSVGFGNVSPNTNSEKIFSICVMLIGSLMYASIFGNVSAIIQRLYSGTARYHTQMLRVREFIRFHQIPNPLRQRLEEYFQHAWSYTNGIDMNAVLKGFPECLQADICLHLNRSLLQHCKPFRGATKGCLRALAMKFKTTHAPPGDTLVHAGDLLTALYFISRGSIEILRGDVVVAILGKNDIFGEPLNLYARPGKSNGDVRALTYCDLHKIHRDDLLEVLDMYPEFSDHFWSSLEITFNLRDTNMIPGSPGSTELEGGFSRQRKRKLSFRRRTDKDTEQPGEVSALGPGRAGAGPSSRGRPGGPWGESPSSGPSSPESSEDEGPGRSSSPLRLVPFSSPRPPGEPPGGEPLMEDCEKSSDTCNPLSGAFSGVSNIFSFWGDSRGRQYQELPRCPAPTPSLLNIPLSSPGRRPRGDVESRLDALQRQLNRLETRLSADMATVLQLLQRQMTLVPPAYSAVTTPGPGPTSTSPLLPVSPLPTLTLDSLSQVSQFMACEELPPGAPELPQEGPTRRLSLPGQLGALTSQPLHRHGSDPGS
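U2OS cells were transduced with wild-type KCNH2 virus (2.03 x 10^8 / mL) for 4 h at room temperature, then cultured overnight at 37 C. Thallium flux was read with FluxOr dye. Rate constants were normalized to DMSO controls.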
Active calls of the source: *; i = inactive; u = inconclusive; x = no result shown; ! = not active in a repeat; [ ] = another dose, or the depositor's remark. Unless noted, the call rests on the fitted dose curve; in most records, active means well fitted curve in the direction sought with a large enough effect; inconclusive means small, poorly fitted or top-dose-only effect, or another doubt; inactive means no such curve, though single readings can be large; an effect the other way counts as inactive or inconclusive.

SMILES | AT treatment | 12-LOX inh | KCNH2 3.1 inh | hERG WT inh
CCCn1nc(C(=O)NCc2nnc3n2CCCCC3)c2ccccc2c1=O | x | -8% | x | x
Nn1c(SCC(=O)Nc2ccc(F)c(F)c2)nnc1C1CCCCC1 | x | 1% | 41 | 3
CCOc1ccc(N(CC(=O)Nc2ccccc2C)S(=O)(=O)c2c(C)[nH]c(=O)[nH]c2=O)cc1 | 1% | 1% | 6 | 4
O=C(C1=C(O)C(=O)N(c2nncs2)C1c1ccccc1)c1cccs1 (stereo unspecified) | x | 0.56µM* | x | x
Cc1ccc(C(=O)N2CCC3(CC2)N=C(c2cccc(Br)c2)NO3)s1 | x | 15% | x | x
NC(=O)CSc1nc(O)cc(=O)n1-c1ccccc1 | 0% | 0% | 4 | -1
O=C1CCCC2=C1C(c1ccsc1)CC(=O)N2c1ccc(F)cc1 (stereo unspecified) | x | 12% | x | x
CCCN1C(=O)C(NC(=O)c2ccc(C(C)(C)C)cc2)(C(F)(F)F)C(C(=O)OC)=C1C (stereo unspecified) | x | 7% | x | x
CSc1nc2ccccc2n1Cc1c(Cl)cccc1Cl | 3% | -20% | -186* | -20
Cc1ccc(NS(=O)(=O)c2ccc(C(=O)NNC(=O)c3ccccc3O)cc2)cc1 | -4% | 45µM* | 7 | -13
CN1CCN(S(=O)(=O)c2ccc(Sc3ccc4ccccc4c3)nc2)CC1 | x | -6% | x | x
COCCCNC(=O)N1CCCN(Cc2ccncc2)C(c2ccccc2)CC(=O)NCC1 (stereo unspecified) | x | 18% | x | x
COc1ccc(/C=C/C(=O)NCCCN2CCOCC2)cc1 | 5% | i | 5 | -2
CC1=C(Cc2cc3ccc(=O)oc3cc2O)CC(C)(C)CC1 | x | 6.3µM* | x | x
COc1ccc2c(c1)CSC(c1ccccc1)C2=O (stereo unspecified) | x | 35µM* | 8 | 5
c1cn(CC2COCCO2)c(-c2cc3n(n2)CCCNC3)n1 (stereo unspecified) | x | 31% | x | x
CC1CCc2sc(C(=O)N/N=C/c3ccc(O)cc3)cc2C1 (stereo unspecified) | -9% | 28µM* | 17 | 10
COc1ccc(NC(=O)CN2CCCCC2)cc1S(=O)(=O)N1CCCCC1 | 19% | 2.5µM* | -13 | -3
O=C(c1ccc(COc2ccccc2Cl)o1)N1CCN(Cc2ccc3c(c2)OCO3)CC1 | -5% | 45µM*! | -32 | 5
Cc1nc(-c2cccs2)sc1C(=O)O | 9% | 5% | 9 | -96*
CCN(CC)CCCN(C(=O)c1cccc(C)c1)c1nc(-c2ccc(OC)cc2)cs1 | -1% | u | -73* | -81*
CCOC(=O)N1CCN(Cc2nc(N)nc(Nc3ccc(OCC)cc3)n2)CC1 | 8% | 11% | -86* | 0
Cc1cc2oc(=O)cc(CN3CCCCC3)c2cc1C(C)C | -2% | u | 0 | 3
CCN1c2cc(C(=O)Nc3ccc(Cl)cc3)ccc2C(=O)N2CCCCCC21 (stereo unspecified) | x | 9% | x | x
Cc1ccc(NC(=O)c2ncn(CC(=O)N[C@H](C)c3cccc4ccccc34)n2)cc1C | 3%[11.5 µM] | 13% | -15 | 2
SMILES | AT treatment | 12-LOX inh | KCNH2 3.1 inh | hERG WT inh
CCOc1ccc(/C=N/n2c(SC)nnc(C(C)(C)C)c2=O)cc1 | 7% | -15% | -3 | -80*
CC1=CC(C)(C)C(C(=O)O)C(C(=O)O)C1 (stereo unspecified) | 1% | 0% | 3 | -109*
COc1ccccc1S(=O)(=O)N(C)C[C@H]1Oc2cc(C#CCC3CCCC3)ccc2S(=O)(=O)N([C@H](C)CO)C[C@H]1C | x | 20µM* | 5 | -8
Cc1ccc(-c2nnc3ccc(N(C)c4cccc(C)c4)nn23)nc1 | x | 23%[176 µM] | x | x
Cc1cccc(C(=O)NC(=S)NNC(=O)Cc2ccccc2)c1 | 1% | 45µM* | 3 | 4
N#CC1=C(S)N(c2ccccc2)C(c2ccco2)NC1=O (stereo unspecified) | -4% | u | -16 | -1
O=C(NCc1ccccc1C(F)(F)F)C1CCCN(c2cnn(Cc3ccccc3)c(=O)c2)C1 (stereo unspecified) | x | 13% | x | x
COc1cccc(Nc2nc(-c3ccccc3)cs2)c1 | x | 1µM* | x | x
COC(=O)C1=C(C(=O)OC)[C@@H]2Nc3ccccc3[C@@]23C[C@@H](C(=O)OC)N(C(=O)c2ccc(Br)cc2)C3=N1 | 6% | x | -114* | 4
O=C1NC[C@@H](CCCCN2C[C@H](Cc3ccc(O)cc3)N(CC3CCCCC3)C(=O)C2=O)N(CC2CCCCC2)C1=O | x | 22µM* | x | x
O=C(O)c1cc2cccc(Cl)c2[nH]1 | x | 0% | x | x
O=C(O)c1ccccc1NS(=O)(=O)c1ccc(NNC(=S)Nc2ccc(OC(F)F)cc2)c([N+](=O)[O-])c1 | -6% | 3.5µM* | -23 | 5
CCOC(=O)N1CCC(N2Cc3cccc(C(=O)Nc4ccc(CC)cc4)c3C2=O)CC1 | 1% | 0% | -112* | -10
Cc1cc(C)c(C#N)c(N2CCN(Cc3ccc4c(c3)OCO4)CC2)n1 | 0% | u | -39 | 8
C#CCNC(=O)[C@@H]1Cc2cn(Cc3ccncc3)c3cccc(c23)[C@H](CC(C)C)N1 | x | 44%[176 µM] | x | x
CC1CCCCN1S(=O)(=O)c1ccc(N(C(=O)c2cnccn2)C(C(=O)NC2CCCC2)c2cccs2)cc1 (stereo unspecified) | 3% | -16% | 2 | 13
O=C(Nc1ccccn1)C(=O)Nc1ccccn1 | -1% | -13% | -1 | -12
C#CCNC(=O)C1=NOC2CN(C(=O)NC(C)C)CC12 (stereo unspecified) | x | 1%[12.5 µM] | x | x
Cc1ccc(C(=O)COC(=O)CCC(=O)Nc2cc(C(F)(F)F)ccc2Cl)cc1[N+](=O)[O-] | x | -3% | x | x
CCN(C(=O)Cn1nc(Cc2cccnc2)c2ccccc2c1=O)c1ccc(OC)cc1 | x | -14% | x | x
Cc1ccc(-c2nc3cnccn3c2NCCC(=O)NCc2ccco2)cc1 | x | 50µM* | x | x
O=S(=O)(c1ccc(Cl)cc1)c1ccc(-c2ccc(S(=O)(=O)c3ccc(Cl)cc3)cc2)cc1 | x | 11µM* | x | x
CC(C)c1nc2c(c(-c3ccc(O)cc3)n1)CN(Cc1cccc(C(F)(F)F)c1)CC2 | x | 1% | x | x
O=C(NCCc1ccc(Cl)cc1)c1ccccn1 | x | 32µM* | x | x
Oc1ccc(CNc2cccc(F)c2F)c2cccnc12 | -10% | x | x | x
SMILES | AT treatment | 12-LOX inh | KCNH2 3.1 inh | hERG WT inh
Cc1ccsc1C(=O)N1CCC2(CC1)NC(=O)N(c1ccc(F)cc1)N2 | x | 2.2µM* | x | x
Cc1ccc(S(=O)(=O)N2[C@@H](c3ccc(C(C)(C)C)cc3)C(C(=O)O)=CC[C@H]2c2ccc(Cl)c(Cl)c2)cc1 | 16% | 35µM* | -3 | 2
CCN(Cc1ccc(OC)c(F)c1)C(=O)COC(=O)c1nn(CC)c(=O)c2ccccc12 | x | 3% | x | x
N/C(=N\N=C/c1ccc(F)cc1)N/N=C\c1ccc(F)cc1 | -2% | -56% | -73* | 7
CCNC(=O)c1cccc(NC(=O)Cc2ccc(OC)cc2)c1 | x | 4% | x | x
O=c1c(-c2cccs2)nc2ccccc2n1C(c1ccccn1)c1nc2ccccc2[nH]1 (stereo unspecified) | x | 40µM* | x | x
Fc1ccc(CCNC(=S)Nc2ccc(Oc3ccccc3)cc2)cc1 | x | 22µM* | x | x
O=C(Nc1ccccc1)N[C@H]1[C@H](O)[C@@H](N2CCOCC2)[C@@H]2OC[C@H]1O2 | x | 47%[176 µM] | x | x
COc1ccc(CNC(=O)C2(CC3CC(c4ccccc4)=NO3)CCN(C(=O)Cc3ccc(F)cc3)CC2)cc1 (stereo unspecified) | x | 1% | -72* | -27
Oc1ccc(CNc2ccccc2F)c2cccnc12 | -11% | 2.2µM*! | -13 | -2
C=CCn1c(NS(=O)(=O)c2ccccc2)c(S(=O)(=O)c2ccc(C)cc2)c2nc3ccccc3nc21 | 22µM* | 1% | -12 | -16

Source: PubChem
